Experimental data reported in PubChem BioAssay (Tox21).
Inconclusive results are not listed. A number with no mark means an inactive call. Activity calls are given as the source filed them. Calls follow the shape of the dose curve; as a rule, active = well fitted curve in the direction sought with a large enough effect in the repeat runs; inconclusive = weak or mixed curves; inactive = no such curve, though single readings can be large; an effect the other way counts as inactive or inconclusive.

Target: Nuclear receptor subfamily 1 group I member 2 (Homo sapiens) (UniProt O75469)
Assay: Human pregnane X receptor (PXR) small molecule agonists, qHTS assay (AID 1346982); also: nearly all actives have a fitted effect of over 35% in size; also: potency is read from the fitted curve at half-maximal effect
Conditions: PXR-Luc HepG2, CYP3A4 luciferase reporter, 24 h; series mostly up to 92.4 µM; activation: at the top concentration
Summary of the method: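 HepG2 PXR-Luc reporter line, 5% charcoal-stripped FBS; 5 hr pre-incubation, compound (DMSO) 24 hr at 37 C/5% CO2; ONE-Glo 30 min RT; luminescence read-out.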
% is scaled to controls: 0 for no effect and ±100 for the full control effect.

Chain of Nuclear receptor subfamily 1 group I member 2 (Homo sapiens) (O75469 whole entry, looked up): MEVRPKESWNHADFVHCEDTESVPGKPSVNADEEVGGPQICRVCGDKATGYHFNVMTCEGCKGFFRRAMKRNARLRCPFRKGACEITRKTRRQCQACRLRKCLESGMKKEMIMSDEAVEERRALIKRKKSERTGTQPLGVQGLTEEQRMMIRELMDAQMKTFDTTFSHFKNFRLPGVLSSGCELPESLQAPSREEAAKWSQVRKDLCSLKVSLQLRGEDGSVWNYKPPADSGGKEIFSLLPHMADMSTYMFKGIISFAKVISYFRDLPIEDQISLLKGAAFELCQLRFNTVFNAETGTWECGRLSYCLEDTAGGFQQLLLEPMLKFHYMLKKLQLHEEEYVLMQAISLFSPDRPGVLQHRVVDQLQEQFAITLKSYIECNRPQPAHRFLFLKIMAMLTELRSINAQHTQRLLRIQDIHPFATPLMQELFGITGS

SMILES | activation | Potency
C=Cc1ccc(C=C)cc1 | 5.96% | 
O=C(Nc1ccc2c(c1)Cc1ccccc1-2)C(F)(F)F |  | 34.4 µM (active)
O=C(OCCN1CCOCC1)c1cccnc1Nc1cccc(C(F)(F)F)c1 |  | 26.6 µM (active)
CC[C@H](NC(C)C)[C@H](O)c1ccc(O)c2[nH]c(=O)ccc12 | -2.71% [at 42.5 µM] | 
C1=COCCC1 | -10.2% | 
Clc1cc(Cl)c2c(c1)N=C1CCCCCN1C2 |  | 29.8 µM (active)
COc1ccc(C(=O)c2ccc(C)cc2)c(O)c1 |  | 11 µM (active)
CC(=O)S[C@H](C(=O)N[C@H]1Cc2ccccc2[C@H]2CCC[C@@H](C(=O)O)N2C1=O)C(C)C | -3.61% | 
CCCCCCOC(=O)c1ccccc1 | -3% | 
O=S(=O)(O)c1cc(Cl)c(Cl)cc1Cl | 10.3% | 
O=C1c2ccccc2C(=O)c2c1ccc(O)c2O | -2.16% [at 42.5 µM] | 

Target: Nuclear receptor subfamily 1 group I member 2 (Rattus norvegicus) (UniProt Q9R1A7)
Assay: Rat pregnane X receptor (rPXR) activation by small molecules, qHTS assay (AID 1346983); also: nearly all actives have a fitted effect of over 20% in size
Conditions: rPXR luciferase reporter cells, One-Glo luminescence, 24 h; max activation: active compounds read high
Summary of the method: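 Cell-based rPXR luciferase reporter assay, 2,000 cells per well, rested 5hr at 37 C before compound addition in DMSO, then 24 hr at 37 C. One-Glo reagent was added and luminescence read after 30 min at room temperature.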

Chain of Nuclear receptor subfamily 1 group I member 2 (Rattus norvegicus) (Q9R1A7 whole entry, looked up): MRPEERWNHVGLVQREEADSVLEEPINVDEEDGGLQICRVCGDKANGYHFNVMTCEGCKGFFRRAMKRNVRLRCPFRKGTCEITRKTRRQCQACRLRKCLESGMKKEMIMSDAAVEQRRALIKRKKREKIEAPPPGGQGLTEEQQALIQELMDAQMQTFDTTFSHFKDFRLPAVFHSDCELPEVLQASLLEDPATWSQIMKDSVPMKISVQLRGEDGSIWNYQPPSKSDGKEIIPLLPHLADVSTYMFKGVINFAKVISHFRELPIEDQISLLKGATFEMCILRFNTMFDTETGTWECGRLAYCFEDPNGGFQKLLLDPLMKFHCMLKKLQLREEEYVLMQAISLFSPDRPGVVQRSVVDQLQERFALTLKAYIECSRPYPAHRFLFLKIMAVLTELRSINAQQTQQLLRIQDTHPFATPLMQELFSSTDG

SMILES | max activation
Cc1ccc(S(=O)(=O)NC(=O)NC2CCCC2)cc1 | -4.06%
CC[C@H](NC(C)C)[C@H](O)c1ccc(O)c2[nH]c(=O)ccc12 | -3.27%
COc1ccc(C(=O)c2ccc(C)cc2)c(O)c1 | -1.42%
O=C1c2ccccc2C(=O)c2c1ccc(O)c2O | 0.447%

Target: Nuclear receptor subfamily 1 group I member 2 (Homo sapiens) (UniProt O75469)
Assay: CYP3A4 induction through human pregnane X receptor (PXR) by small molecules, qHTS assay (AID 1346984); also: nearly all actives have a fitted effect of over 40% in size; also: potency is read from the fitted curve at half-maximal effect
Conditions: DPX-2 HepG2 PXR, CYP3A4-luciferin luminescence, 24 h; series mostly up to 46.1 µM; activation: at the top concentration
Summary of the method: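 HepG2-derived DPX-2 line carrying PXR plus a CYP3A4-promoter luciferase reporter; cells plated 5 hr, compound-exposed 24 hr at 37C. CYP3A4 activity probed with 3uM (final) Luciferin-IPA for 3hr, then luciferase read after One-Glo.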

SMILES | activation | Potency
Cc1ccc(S(=O)(=O)NC(=O)NC2CCCC2)cc1 | -6.53% | 
CC[C@H](NC(C)C)[C@H](O)c1ccc(O)c2[nH]c(=O)ccc12 | -12.7% | 
COc1ccc(C(=O)c2ccc(C)cc2)c(O)c1 | -9.52% | 
O=C1c2ccccc2C(=O)c2c1ccc(O)c2O |  | 14.1 µM (active)

Target: Nuclear receptor subfamily 1 group I member 2 (Homo sapiens) (UniProt O75469)
Assay: Human pregnane X receptor (PXR) activation by small molecules, qHTS assay (AID 1346985); also: nearly all actives have a fitted effect of over 40% in size
Conditions: DPX-2 HepG2 CYP3A4-luciferase, 24 h; series mostly up to 38.3 µM; activation: at the top concentration
Summary of the method: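 DPX-2 cells (HepG2 co-transfected with a PXR response element and a CYP3A4-promoter luciferase construct) were seeded at 2,000 per well, rested 5 hr at 37C, then exposed to DMSO-dissolved compounds for 24 hr. Activation was read as luciferase luminescence.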

SMILES | activation
Cc1ccc(S(=O)(=O)NC(=O)NC2CCCC2)cc1 | 3.79%
CC[C@H](NC(C)C)[C@H](O)c1ccc(O)c2[nH]c(=O)ccc12 | 0.519%
O=C1c2ccccc2C(=O)c2c1ccc(O)c2O | 10.2%

Target: Cytochrome P450 2D6 (Homo sapiens) (UniProt P10635)
Assay: Cytochrome P450 Family 2 Subfamily D Member 6 (CYP2D6) small molecule antagonists: luciferase reporter qHTS assay (AID 1671196); also: nearly all actives have a fitted effect of over 50% in size; also: potency is read from the fitted curve at half-maximal effect
Conditions: P450-Glo CYP2D6 enzyme assay, luciferin luminescence, 1 h; series mostly up to 115 µM; activity change, negative = inhibition: at the top concentration
Summary of the method: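 Luminogenic proluciferin substrate, CYP2D6 enzyme; 10 min RT preincubation with compound, NADPH regeneration system added, 1 h RT. Stop/detection reagent, 20 min RT, luminescence read (RLU). Signal proportional to CYP activity.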

Chain of Cytochrome P450 2D6 (Homo sapiens) (P10635 whole entry, looked up): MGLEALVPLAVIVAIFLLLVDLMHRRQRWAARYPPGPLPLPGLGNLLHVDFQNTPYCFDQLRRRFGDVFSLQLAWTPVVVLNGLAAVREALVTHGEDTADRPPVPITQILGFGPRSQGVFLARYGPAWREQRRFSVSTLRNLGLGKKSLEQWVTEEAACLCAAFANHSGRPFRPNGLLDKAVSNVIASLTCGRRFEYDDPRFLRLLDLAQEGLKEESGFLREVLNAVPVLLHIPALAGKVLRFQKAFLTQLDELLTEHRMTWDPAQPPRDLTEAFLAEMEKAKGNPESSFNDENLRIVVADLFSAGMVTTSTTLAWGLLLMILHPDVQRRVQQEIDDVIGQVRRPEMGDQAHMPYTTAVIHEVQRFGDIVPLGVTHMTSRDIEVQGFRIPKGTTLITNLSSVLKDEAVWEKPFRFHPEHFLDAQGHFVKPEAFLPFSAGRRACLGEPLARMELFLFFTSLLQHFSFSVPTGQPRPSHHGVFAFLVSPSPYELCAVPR

SMILES | Potency | activity change, negative = inhibition
COc1cc(CNC(=O)CCCC/C=C/C(C)C)ccc1O | 38.9 µM (active) | 
C[C@H]1C[C@H]2[C@@H]3CCC4=CC(=O)C=C[C@]4(C)[C@@]3(F)[C@@H](O)C[C@]2(C)[C@@]1(O)C(=O)COP(=O)(O)O |  | 0.416%
O=c1[nH][nH]c2ccccc12 |  | -11.8%
C=C(C)C(=O)OCCCCCCCCCCOC(=O)C(=C)C | 35.6 µM (active) | 
Cc1ccc(S(=O)(=O)NC(=O)NC2CCCC2)cc1 |  | -0.0306% [at 53 µM]
CCCCCCCCOCCCN | 6.33 µM (active) | 
CC(C)Oc1ccccc1O |  | 0.181%
CCCN(C1CCN(C(=O)C2CCNCC2)CC1)[C@@H]1CCc2ccc(OC)cc2C1 | 10 µM (active) | 
CCCc1ccc(OC)cc1 |  | -0.231%
Cc1cc(C)c(C)c(O)c1 |  | 0.142%
Cc1c(-c2cccnc2)c2ccccc2n1CCCCC(=O)O |  | -18.7%
C=CCCC |  | 2.25%
CCCCCCC/C=C/C=O | 39.9 µM (active) | 
Clc1ccccc1-c1nc(-c2ccncc2)no1 | 13.8 µM (active) | 
C=CC(=O)NC(C)(C)C |  | -10.5%
CC(C)CC(C)(C)C | 36.9 µM (active) | 
COc1ccc(/C=C/c2cc(OC)cc(=O)o2)cc1 |  | -20.4% [at 53 µM]
C=Cc1ccc(C=C)cc1 |  | -23.7%
C(/C=C/C=C/Nc1ccccc1)=Nc1ccccc1 | 71 µM (active) | 
O=C(Nc1ccc2c(c1)Cc1ccccc1-2)C(F)(F)F |  | -6.61%
Clc1cc(Cl)c2c(c1)N=C1CCCCCN1C2 | 2.75 µM (active) | 
COc1ccc(C(=O)c2ccc(C)cc2)c(O)c1 | 40.4 µM (active) | 
CCCCCCOC(=O)c1ccccc1 |  | -8.47%
